Screening results from PubChem BioAssay.
Tat export inh = blocks Tat-dependent protein export in E. coli | E. coli MC4100 TorA-mCherry Tat export, fluorescence | actives 0.036% (n = 340,000) | inhibition, % at 10 µM;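 active means mean replicate inhibition at least 50% and at least half of replicates individually reaching 50%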;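 further: exported cargo escapes ClpAP degradation while cytoplasmic cargo is degraded and loses fluorescence; 0% = median of neutral control wells and 100% = median of NaSCN control wells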
E coli growth-1 = bacterial growth inhibition, counter-screen for AddAB inhibitors | E. coli V3065 growth, OD600 absorbance, 18 h | inhibition, % at 11.9 µM | actives 0.27% (n = 330,000) | AID 449728;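 active means inhibition above the campaign's mean inhibition across all tested compounds plus 3 SD, cut at about 9.9% in these data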;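 further: uninfected addAB+ strain grown without phage in ampicillin broth; 0% = DMSO wells and 100% = ciprofloxacin 0.95 µg/ml wells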
E coli growth-2 = E. coli growth inhibition; OD600 absorbance (no concentration beside the values); actives 0.21% (n = 330,000); Escherichia coli growth, OD600, 23 h; hits give low values; AID 1053175;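 active means OD600 absorbance below the run mean of sample wells minus 3.6 SD, in any replicate, cut at about 0.56 in these data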
AddAB inh = less growth of phage-infected E. coli with AddAB | actives 0.29% (n = 330,000) | inhibition, % at 11.9 µM | E. coli expressing H. pylori AddAB, absorbance growth; in the data active means inhibition above about 12%;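 further: 0% = vehicle wells of infected cells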
phage Ecoli inh = E. coli growth loss with phage present. growth absorbance. inhibition, % at 11.9 µM. actives 0.26% (n = 360,000). AID 651602; in the data active means inhibition above about 11%
RecBCD conf = confirmation: growth loss of phage-infected RecBCD+ E. coli (RecBCD inhibitor screen). shares compounds with phage Ecoli inh. E. coli V66 + T4 2- phage, growth OD. actives 45% (n = 890). inhibition, % at 11.9 µM;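 active means mean inhibition over triplicates exceeding the hit threshold derived in the original primary screen, cut at about 11% in these data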
Ecoli viability = bacterial viability inhibition counter-screen for RecBCD. inhibition, % at 11.9 µM. shares compounds with phage Ecoli inh. AID 651983. E. coli viability, absorbance (OD) growth. actives 29% (n = 890); in the data active means inhibition above about 20%;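 further: E. coli strain V66 grown with compound alone and no phage infection; 0% = bacteria with DMSO vehicle only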
AddAB counter = growth loss of phage-infected AddAB E. coli, RecBCD counter-screen; shares compounds with phage Ecoli inh; E. coli expressing H. pylori AddAB + T4 phage, OD growth; gene 2 mutant T4, recBCD-deleted host; actives 45% (n = 890); inhibition, % at 11.9 µM; AID 651984;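 active means mean inhibition above the solvent-only control wells' mean plus 3 SD, cut at about 22% in these data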;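 further: higher means less bacterial growth from phage killing when AddAB is blocked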
Numbers without * were called inactive; i = inactive; · = not tested or not shown. A selection: hits, their analogues and other compounds. The true share with any hit is near 0.5%.

SMILES	Tat export inh	E coli growth-1	E coli growth-2	AddAB inh	phage Ecoli inh	RecBCD conf	Ecoli viability	AddAB counter
O=C(O)c1cn(-c2ccc(F)cc2)c2cc(N3CCNCC3)c(F)cc2c1=O	113.7*	·	·	·	99.4*	102.3*	103.4*	102.6*
S=C(Nc1ccc(Br)cc1)NC1CCCCC1	-0.2	6.0	0.665	8.0	11.9*	2.6	4.7	4.9
CC(=NNC(=O)c1ccc(Br)cc1)C1C(=O)c2ccccc2C1=O	·	·	0.675	·	·	·	·	·
Cc1cc(NC(c2cccnc2)c2ccc3cccnc3c2O)no1 (stereo not drawn)	1.2	9.1	0.619	10.2	13.3*	1.9	5.1	6.9
CCOC(=O)c1cn(-c2ccc(F)c(F)c2F)c2c(F)c(F)c(F)cc2c1=O	4.0	-1.2	0.688	2.6	-1.1	·	·	·
NN=C(Cc1cscn1)c1ccc(O)cc1O	·	·	0.667	·	·	·	·	·
CC(NC(=O)C1CCCCC1)C(c1cccs1)N1CCOCC1 (stereo not drawn)	-0.2	-1.6	0.75	0.7	96.5*	2.1	1.7	1.6
COc1ccc(CC(=O)NCC(=O)NN=C(C)c2ccco2)cc1	·	·	0.679	·	·	·	·	·
FC(F)(F)c1cccc(CNC(=S)Nc2ccccc2)c1	8.8	2.5	0.602	3.3	5.3	·	·	·
COc1cc(C=NNC2=NC(C)(C)Cc3ccccc32)cc(OC)c1OC	·	·	0.642	·	·	·	·	·
Cc1n[nH]c(C)c1CCC(=O)NN=Cc1c(C)[nH]c2ccccc12	·	·	0.714	·	·	·	·	·
CCC(C)C(NC(=O)NCc1cccc(OC)c1)C(=O)OC (stereo not drawn)	·	·	0.705	·	·	·	·	·
Nc1nc2ccc(Cl)cc2o1	-16.1	·	0.634	·	13.3*	14.2*	15.6	36.9*
Cc1ccc(-c2nc3ccc([N+](=O)[O-])cc3[nH]2)cc1	0.5	3.2	0.534	7.5	4.7	·	·	·
O=C(NNC(=O)c1ccc2ccccc2c1O)Nc1ccc(F)cc1	-2.4	9.0	0.734	10.4	11.7*	5.1	5.9	8.3
N#CC1=C(N)OC2=C(C(=O)CC(c3ccccc3)C2)C1c1ccoc1 (stereo not drawn)	4.5	-0.2	0.704	1.5	2.5	·	·	·
Cc1ccc(SCCn2nc(C(=O)O)c3ccccc3c2=O)cc1	13.1	2.3	0.737	5.1	0.8	·	·	·
Cc1ccc(OCC(=O)Nc2ccc3c(c2)CCC3)c([N+](=O)[O-])n1	-2.9	1.3	0.688	1.2	4.9	·	·	·
NC(=NOC(=O)Nc1ccccc1)c1ncc([N+](=O)[O-])s1	·	·	0.647	·	·	·	·	·
O=C(CN1C(=O)COc2ccccc21)NNC(=O)Nc1ccccc1F	-6.4	-1.4	0.693	3.2	1.9	·	·	·
CCn1cc(C(=O)NCc2ccccc2)c(=O)c2cc(F)c(N3CCN(C(=O)c4ccco4)CC3)cc21	0.3	6.3	0.565	7.9	1.1	·	·	·
Cn1nc(-c2ccccc2)c(C=NO)c1Cl	·	·	0.651	·	·	·	·	·
FC(F)(F)c1cccc(NC(=S)NCc2ccccc2)c1	0.1	6.5	0.558	9.2	11.5*	5.0	6.8	7.4
O=[N+]([O-])c1ccc(-c2nc(Cl)c3c(n2)CCCC3)o1	·	·	·	·	97.1*	76.2*	96.5*	100.1*
CC(=O)Oc1ccc(C=NNC(=S)Nc2ccccc2)cc1	·	·	0.66	·	·	·	·	·
SMILES	Tat export inh	E coli growth-1	E coli growth-2	AddAB inh	phage Ecoli inh	RecBCD conf	Ecoli viability	AddAB counter
Cc1cc(=O)[nH]c(N=N/C(=N/Nc2ccc(O)cc2)c2ccccc2)n1	-1.0	8.1	·	6.1	20.6*	18.7*	17.4	78.5*
O=C(Nc1ccccc1)Nc1cccc(C(F)(F)F)c1	1.3	7.0	0.619	9.3	11.3*	6.1	6.3	6.5
Oc1ccc(/C=N/N=C(c2ccccc2)c2ccccc2)c(O)c1O	1.2	5.1	·	6.2	14.2*	2.5	3.5	5.4
Cc1cccc(NC(=O)NNC(=O)c2ccc3ccccc3c2O)c1	-5.9	·	0.699	·	10.6	·	·	·
O=C(CCCc1ccccc1)NCc1cn2ccsc2n1	6.5	0.7	0.73	-3.5	96.2*	-1.8	-0.7	3.9
O=C(/C=C/c1ccc([N+](=O)[O-])cc1)c1ccccc(=O)c1O	10.6	·	·	·	16.5*	10.2	12.2	-0.6
N#CC(=Cc1ccc(C(=O)O)cc1)c1ccccn1	·	·	0.663	·	·	·	·	·
C#CCOCCOCCOCCNc1nc(N2CCN(C(=O)C(CCCCN)n3cc(CN)nn3)CC2)nc(N2CCN(C(=O)C(CCCN=C(N)N)n3cc(C(N)C(C)CC)nn3)CC2)n1 (stereo not drawn)	·	·	0.726	·	·	·	·	·
Nc1nc(F)nc2c1ncn2[C@@H]1O[C@H](CO)[C@@H](O)[C@@H]1O	-8.8	2.6	·	7.6	75.2*	77.5*	78.8*	77.7*
O=C(Nc1ccccc1)Nc1ccc(Br)c(Cl)c1	-4.6	7.3	0.578	6.8	12.0*	7.2	7.3	5.1
Nc1ncnc2c1ncn2[C@@H]1O[C@H](CO)[C@@H](O)[C@@H]1O	-5.6	0.0	·	2.4	4.2	·	·	·
CN(C)C(=O)/C(=C\c1ccc(-c2cccc([N+](=O)[O-])c2)o1)NC(=O)c1ccccc1	0.2	2.1	0.666	1.1	2.8	·	·	·
Nc1ccc(Cn2ccc3c4c(N)nc(N)nc4ccc32)cc1	16.8	·	·	·	99.8*	103.2*	104.5*	104.9*
CSc1cccc(NC(=O)CCNC(=O)c2ccco2)c1	1.6	5.5	0.659	7.3	3.2	·	·	·
Oc1c(Br)cc(Br)c2cccnc12	-9.6	·	·	·	44.3*	60.3*	68.2*	53.0*
CCn1cc(C(=O)NCCC(=O)OC)c(=O)c2cc3c(cc21)OCO3	-1.0	0.3	0.684	-0.2	2.5	·	·	·
C/C=N/NC(=O)c1cc(Br)ccc1O	-2.9	-0.3	·	1.4	1.6	·	·	·
Cn1nccc1C(=O)Oc1cccc(C=NNC(=O)c2ccccc2O)c1	·	·	0.667	·	·	·	·	·
CCCCCC(=O)N1CC2(CC(c3cccc(NC(=O)C4CCC(=O)N4)c3)=NO2)CC1C(N)=O (stereo not drawn)	·	·	0.681	·	·	·	·	·
Cc1cccc(NC(=O)COC(=O)CN2CCCCCC2=O)c1C	-11.8	-0.1	0.672	-0.4	10.9*	0.8	0.8	-0.6
CC(=NNC(=S)Nc1ccccc1Cl)c1ccccn1	1.0	·	·	·	14.3*	9.6	9.0	14.3
CN(C)C(=O)/C(=C/c1ccc(-c2cccc([N+](=O)[O-])c2)o1)NC(=O)c1ccccc1	-2.2	0.6	0.658	-1.0	19.1*	-1.7	-0.6	7.0
CCc1ccc(NC(=O)CCC(=O)N2CCSc3ccccc32)cc1	7.5	4.3	0.666	6.2	13.6*	-2.9	-3.3	2.4
O=C(/C(=N/N=C/c1ccc(O)c(O)c1O)c1ccccc1)c1ccccc1	5.5	5.9	·	7.5	11.6*	6.5	6.5	7.0
CN(C(=O)C1CCC1C(=O)O)c1nc(-c2ccc(Cl)s2)cs1 (stereo not drawn)	9.3	0.8	0.644	5.5	99.2*	-0.6	-0.4	-1.8
NC(=S)NN=Cc1nccc2c(C(F)(F)F)cccc12	·	·	·	·	16.5*	18.5*	21.0*	21.6*
CC(CC1CC(C)OC1=O)=NNC(N)=S (stereo not drawn)	·	·	0.678	·	·	·	·	·
